# Measurements as given in PubChem BioAssay (NCATS).
# Inconclusive results are not listed. Entries that show only a call come without a potency. Active and inactive are the calls of the source. Calls follow the shape of the dose curve; as a rule, active = well fitted inhibition curve with a large enough effect; inconclusive = small, poorly fitted or top-dose-only effect; inactive = flat fitted curve, though single readings scatter.
# System: CP203
# Assay: qHTS profiling for inhibitors of Plasmodium falciparum proliferation (AID 504749); also: nearly all actives have a fitted effect of over 60% in size
# Conditions: P. falciparum in erythrocytes, SYBR Green DNA, 72 h; series mostly up to 28.7 µM
# Description: NIH National Institute of Allergy and Infectious Diseases [NIAID] NIH Chemical Genomics Center [NCGC] MLPCN Grant: None Assay Provider: Xinzhuan Su, NIAID NCGC Assay Overview: Plasmodium falciparum is a virulent malarial parasite that kills 1-2 million people worldwide each year. Transmitted by mosquitoes, the sporozoite form of the parasite enters the blood stream to infect hepatocytes, where they become merozoites that infect red blood cells (erythrocytes). Within erythrocytes, merozoites begin a […] cycle of growth and division, after which the parasite is released to infect new red blood cells. Gametocytes, which form within erythrocytes as well, circulate in the bloodstream and are ingested by the mosquito, thereby completing the life cycle. To profile malarial isolates for differential chemical responses and to identify inhibitors of malarial growth, an assay that measures P. falciparum growth and replication within erythrocytes was employed. This assay uses a DNA binding fluorescent dye (SYBR Green) to detect parasite DNA following cell lysis. Because mature erythrocytes lack DNA, only Plasmodium-derived DNA is detected.
# NCGC Assay Protocol Summary: The SYBR Green viability assay was adapted from a method described previously (Plouffe et al., 2008). For screening 3 ul culture medium was dispensed into 1536 well black clear bottom plates (Aurora Biotechnologies) using a Multidrop Combi (Thermo Fisher Scientific Inc.), 23 nL compounds in DMSO were added by a pin tool (Kalypsys), and 5 ul of erythrocytes infected with P. falciparum (0.3% parasitemia, 2.5% hematocrit final concentration) were added. The plates were incubated at 37 C in a humidified incubator in 5% CO2 for 72 h, and 2 ul lysis buffer (20 mM Tris HCl, 10 mM EDTA, 0.16% saponin, 1.6% triton X, 10X SYBR Green I supplied as 10,000X […] by Invitrogen) was added to each well. The plates were mixed for 25 sec with gentle shaking and incubated overnight at room temperature in the dark. The following morning, fluorescence intensity at 485(14) nm excitation and 535(25) nm emission wavelengths was measured on an EnVision (Perkin Elmer) plate reader. Plate reads were normalized relative to the control inhibitor (0.29 uM artemisinin) and vehicle (DMSO) wells present on each plate and then corrected by an algorithm using vehicle-only control plates at the beginning and end of the compound plate stack.
# Potency is read from the fitted curve at half-maximal effect.
row,Structure (SMILES),Potency
1,O=c1[nH]c(=O)n([C@H]2C[C@H](O)[C@@H](CO)O2)cc1Br,inactive
2,CCN1CCC[C@H]1CNC(=O)c1c(O)c(Cl)cc(Cl)c1OC,inactive
3,O=C(O)CCCCCCCC(=O)O,inactive
4,CC(=O)Nc1nnc(S(N)(=O)=O)s1,inactive
5,CCN1CCc2nc(N)oc2CC1,inactive
6,c1cnc(N2CCN(Cc3ccc4c(c3)OCO4)CC2)nc1,inactive
7,Nc1ncn([C@@H]2O[C@H](CO)[C@@H](O)[C@H]2O)c(=O)n1,inactive
8,CN(C(=O)CCCOc1ccc2[nH]c(=O)ccc2c1)C1CCCCC1,inactive
9,FC(F)(F)c1ccccc1-n1ccnc1,inactive
10,COC(=O)C1=C(C)NC(C)=C(C(=O)OC(C)(C)CN(C)CCC(c2ccccc2)c2ccccc2)C1c1cccc([N+](=O)[O-])c1 (stereo not given),4.26 µM (active)
11,O=C(CCNNC(=O)c1ccncc1)NCc1ccccc1,inactive
12,Nc1c2c(nc3ccccc13)CCCC2O (stereo not given),inactive
13,NCCCNCCSP(=O)(O)O,inactive
14,O=C(O)CP(=O)(O)O,inactive
15,CCc1cccc(N(C)C(N)=Nc2cccc3ccccc23)c1,4.78 µM (active)
16,COCCOC(=O)C1=C(C)NC(C)=C(C(=O)OC(C)C)C1c1cccc([N+](=O)[O-])c1 (stereo not given),12 µM (active)
17,OC(CCN1CCCCC1)(c1ccccc1)C1CCCCC1 (stereo not given),inactive
18,CCCCNc1ccc(C(=O)OCCN(C)C)cc1,inactive
19,CN(C)CCN(Cc1cccs1)c1ccccn1,12 µM (active)
20,COc1ccc([C@@H]2Sc3ccccc3N(CCN(C)C)C(=O)[C@@H]2OC(C)=O)cc1,inactive

row,Structure (SMILES),Potency
1,CCCCNc1c(C(=O)OCC)c(C)nc2c1cnn2CC,inactive
2,O=C(O)CN(CCN(CC(=O)O)CC(=O)O)CCN(CC(=O)O)CC(=O)O,inactive
3,OCCN1CCN(CCCN2c3ccccc3C=Cc3ccccc32)CC1,6.75 µM (active)
4,CC(C)NNC(=O)c1ccncc1,inactive
5,CN(C)CC/C=C1\c2ccccc2COc2ccccc21,13.5 µM (active)
6,Cc1ccc(=O)n(-c2ccccc2)c1,inactive
7,C#CCN(C)CCCOc1ccc(Cl)cc1Cl,inactive
8,CCn1ccnc1CC1COc2ccccc2O1 (stereo not given),inactive
9,Cc1ccc(Cl)c(Nc2ccccc2C(=O)O)c1Cl,inactive
10,CN1CCN(C2=Nc3ccccc3Oc3ccc(Cl)cc32)CC1,inactive
11,CC(N=C(NC#N)Nc1ccncc1)C(C)(C)C (stereo not given),inactive
12,CCOC(=O)c1cnc2c(cnn2CC)c1NN=C(C)C,inactive
13,CCCOc1ccccc1-c1nc2n[nH]nc2c(=O)[nH]1,inactive
14,Cc1nc2c([nH]1)c(=O)n(C)c(=O)n2Cc1ccco1,inactive
15,NC(=O)c1cn(Cc2c(F)cccc2F)nn1,inactive
16,CCCN(CCC)CCc1cccc2c1CC(=O)N2,inactive
17,CCCCCN(CCCCC)C(=O)C(CCC(=O)O)NC(=O)c1ccc(Cl)c(Cl)c1 (stereo not given),inactive
18,COc1cc2c(cc1OC)-c1cc(=Nc3c(C)cc(C)cc3C)n(C)c(=O)n1CC2,7.57 µM (active)
19,CN(C)C(=O)Oc1ccc[n+](C)c1,inactive
20,Brc1c(NC2=NCCN2)ccc2nccnc12,inactive
